Assay [1] can be described thus: qHTS assay to identify small molecule agonists of the androgen receptor (AR) signaling pathway in the presence of an antagonist - cell viability counter screen (AID 1259379).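 Note: MDA-kb2 human breast cancer cells carrying an MMTV luciferase reporter; series mostly up to about 92 µM; nearly all actives have a fitted effect of over 25% in size.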 In outline:
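Cytotoxicity is assessed by CellTiter-Fluor in MDA-kb2 cells carrying an MMTV-driven luciferase reporter. Cells receive 3.0uM nilutamide plus compounds at 15 concentrations and incubate 16 hr at 37C without CO2 before fluorescence reading.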
In general terms: qHTS replaces the single test concentration by a dilution series.

A short description of assay [2]: qHTS assay to identify small molecule agonists of the estrogen receptor beta (ER-beta) signaling pathway - cell viability counter screen (AID 1259380). Note: nearly all actives have a fitted effect of over 30% in size. In a few lines:
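Cytotoxicity is measured in parallel with the reporter screen: after 16 hr compound exposure at 37C and a 2 hr LiveBLAzer step, CellTiter-Glo is added to the same ER-beta-UAS-bla HEK293T wells and luminescence read after 30 min.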

Assay [3] in a line: qHTS assay to identify small molecule antagonists of the estrogen receptor beta (ER-beta) signaling pathway - cell viability counter screen (AID 1259382).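 Note: HEK293T cells carrying ER-beta-UAS-bla reporter stimulated with estradiol; series mostly up to about 92 µM; nearly all actives have a fitted effect of over 55% in size.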 In outline: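 Cytotoxicity counter screen multiplexed with the beta-lactamase antagonist assay: GripTite HEK293T ER-beta-bla cells were treated 16 hr with test chemicals in the presence of 1nM 17-beta-estradiol, and viability was measured by CellTiter-Glo.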

Assay [4] has as its target Estrogen receptor (Homo sapiens) (UniProt P03372). Put plainly: qHTS assay to identify small molecule agonists of the estrogen receptor alpha (ER-alpha) signaling pathway in the presence of an antagonist (AID 1259383; calls by dose curve; note: top concentration of the series differs between compounds; nearly all actives have a fitted effect of over 15% in size). In outline: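 Agonist-mode confirmation in the presence of the ER antagonist ICI-182,780 at 10.0nM final. Breast-derived VM7Luc4E2 reporter cells were exposed to compounds for 22hr, and ERE-driven luciferase was quantified by luminescence.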

Assay [5] can be described thus: qHTS assay to identify small molecule agonists or antagonists of the thyroid stimulating hormone receptor (TSHR) signaling pathway - wild type cell line counter screen (AID 1259384; calls by dose curve). In a few lines:
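Counter screen in untransfected Hek293: compounds (15-point titration, triplicate) plus phosphodiesterase inhibitor Ro20-1724 added after 18 h plating; 30 min RT. Intracellular cAMP via competitive d2/cryptate immunoassay, 1 h incubation.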

Assay [6] concerns the target Thyrotropin receptor (Homo sapiens) (UniProt P16473). Put plainly: qHTS assay to identify small molecule antagonists of the thyroid stimulating hormone receptor (TSHR) signaling pathway (AID 1259385; calls by dose curve; note: nearly all actives have a fitted effect of over 20% in size). In outline:
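Antagonist mode: compound-treated TSHR-expressing HEK293 cells were stimulated with 1.5 ng/mL TSH (final) in presence of Ro20-1724 for 30 min at RT. HTRF cAMP detection after 1 h; each compound tested at 15 concentrations, triplicate.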

Assay [7] can be described thus: qHTS assay to identify small molecule agonists of the estrogen receptor alpha (ER-alpha) signaling pathway in the presence of an antagonist - cell viability counter screen (AID 1259386).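 Note: series mostly up to about 92 µM; cells exposed to compounds for 22 h at 37 °C before the viability read; nearly all actives have a fitted effect of over 30% in size.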 In outline:
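Cytotoxicity was measured in parallel with the ERE-luciferase agonist screen, in the same wells. The cells were VM7Luc4E2, which endogenously express ER-alpha, and treatment was with compounds plus 10.0nM ICI-182,780 for 22hr.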

Assay [8] has as its target Progesterone receptor (Homo sapiens) (UniProt P06401). Put plainly: qHTS assay to identify small molecule agonists of the progesterone receptor (PR) signaling pathway (AID 1346784; calls by dose curve; note: nearly all actives have a fitted effect of over 30% in size). In outline: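 Reporter assay, GripTite PR-UAS-bla HEK 293T cells: 16 hr exposure to DMSO-dissolved compounds at 37C, 5% CO2, in steroid-depleted (2% charcoal-stripped FBS) medium; beta-lactamase measured by FRET fluorescence.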

Assay [9] shares this target. The assay is described as follows: qHTS assay to identify small molecule antagonists of the progesterone receptor (PR) signaling pathway (AID 1346795; active = well fitted inhibition curve with a large enough effect in the signal ratio in the repeat runs, not every such curve was filed as active; the % refers to the signal ratio). In a few lines: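 Stimulus R5020 at 1 nM final; cells HEK293T PR-UAS-bla; medium with 2% charcoal-stripped FBS; compound exposure 16 hr at 37C, 5% CO2; detection by FRET beta-lactamase substrate, 2 hr, room temperature.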

Assay [10] can be described thus: qHTS assay to identify small molecule antagonists of the progesterone receptor (PR) signaling pathway - cell viability counter screen (AID 1346798). Note: series mostly up to about 92 µM; nearly all actives have a fitted effect of over 50% in size. In outline: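 In the same plates used for the beta-lactamase readout, cell viability of compound- and R5020-treated PR-UAS-bla HEK293T cells (16 hr, 37C) was assessed by CellTiter-Glo luminescence.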
Assay [11] in a line: qHTS assay to identify small molecule agonists of the progesterone receptor (PR) signaling pathway - cell viability counter screen (AID 1346799; calls by dose curve; note: nearly all actives have a fitted effect of over 45% in size). In a few lines:
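Multiplexed viability read: CellTiter-Glo luminescence, 30 min RT, following LiveBLAzer FRET measurement on PR-UAS-bla HEK293T cells exposed to compounds 16 hr.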

Assay [12] is described as follows: qHTS assay to identify small molecule antagonists of the TGF-beta/Smad signaling pathway - cell viability counter screen (AID 1346824). Note: nearly all actives have a fitted effect of over 50% in size. In outline:
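Cytotoxicity counter-screen run in the same wells as the beta-lactamase Smad reporter read: CellTiter-Glo luminescence after 30 min at room temperature. HEK 293T SBE-bla cells had 5 hr compound exposure at 37 C with TGF-beta1 (0.25 ng/mL stock).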

A short description of assay [13]: qHTS assay to identify small molecule agonists of the TGF-beta/Smad signaling pathway - cell viability counter screen (AID 1346829). Note: top concentration of the series differs between compounds; nearly all actives have a fitted effect of over 45% in size. In a few lines:
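In parallel with the Smad reporter read, viability of HEK 293T cells stably carrying SBE-bla is quantified by ATP luminescence following 5 hr compound treatment.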

A short description of assay [14]: qHTS assay to identify small molecule agonists of the TGF-beta/Smad signaling pathway (AID 1346859; active = well fitted activation curve with a large enough effect in the signal ratio in the repeat runs, not every such curve was filed as active; the % refers to the signal ratio; note: potency is the fitted concentration of half-maximal effect; for activation: series mostly up to about 77 µM). In outline: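 Screening used HEK 293T SBE-bla cells at 4,000/well. Test agents: 5 hr, 37 C. Detection: FRET substrate, 2 hr RT, then excitation 405 nm with emissions at 460 and 530 nm.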
For assay [15], the target named is Thyrotropin-releasing hormone receptor (Homo sapiens) (UniProt P34981). The assay is described as follows: qHTS assay to identify small molecule antagonists of the thyrotropin-releasing hormone receptor (TRHR) signaling pathway (AID 1346877; active = well fitted inhibition curve with a large enough effect in the repeat runs, not every such curve was filed as active; note: series mostly up to about 51 µM). In outline: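 Antagonism is measured as suppression of the calcium response to 1 nM TRH in TRHR-HEK293 cells that have been dye-loaded for 2 h at 37 °C after overnight plating. Each compound is tested at 15 concentrations in triplicate.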
Thyrotropin-releasing hormone receptor (Homo sapiens), sequence (P34981 whole entry, looked up): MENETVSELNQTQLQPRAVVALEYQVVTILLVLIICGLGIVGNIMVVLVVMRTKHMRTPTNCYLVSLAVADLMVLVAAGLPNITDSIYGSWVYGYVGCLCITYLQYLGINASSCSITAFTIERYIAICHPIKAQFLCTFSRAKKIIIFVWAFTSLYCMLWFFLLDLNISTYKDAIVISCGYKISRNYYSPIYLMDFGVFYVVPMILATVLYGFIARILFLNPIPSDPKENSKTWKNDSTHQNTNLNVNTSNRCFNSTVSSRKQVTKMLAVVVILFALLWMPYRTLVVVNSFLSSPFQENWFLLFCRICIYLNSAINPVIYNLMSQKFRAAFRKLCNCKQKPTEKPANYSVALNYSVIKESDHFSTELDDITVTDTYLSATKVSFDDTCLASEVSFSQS

The target is the same in assay [16]. Put plainly: qHTS assay to identify small molecule agonists of the thyrotropin-releasing hormone receptor (TRHR) signaling pathway (AID 1346891; calls by dose curve; note: series mostly up to about 58 µM). In outline:
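Readout was intracellular calcium fluorescence in TRHR-Hek293 cells. Cells were incubated 18 h, dye-loaded 2 h at 37 °C, and treated with compound in agonist mode.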

Assay [17] is described as follows: Human pregnane X receptor (PXR) small molecule agonists, qHTS cell viability counter screen (AID 1346977). Note: nearly all actives have a fitted effect of over 50% in size. In a few lines: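 In each well, the PXR reporter HepG2 line was checked for viability: CellTiter-Fluor reagent added 23hr post-dosing, fluorescence read after 1hr incubation at 37C.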
The nature of assay [18]: Caspase-3/7 induction in HepG2 cells by small molecules, qHTS assay (AID 1346978). Note: nearly all actives have a fitted effect of over 15% in size. In a few lines:
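Caspase-3/7 induction was measured by Caspase-Glo 3/7 luminescence (30 min, room temperature) after a 17 hr compound exposure of wild-type HepG2 cells seeded at 2,000 per well and pre-incubated 5 hr.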

Assay [19] is described as follows: Caspase-3/7 induction in CHO-K1 cells by small molecules, qHTS cell viability counter screen (AID 1346979). Note: nearly all actives have a fitted effect of over 35% in size. In a few lines:
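Following a 5hr settling period, CHO-K1 cells at 1,500 per well received DMSO-dissolved compounds. Cell viability was quantified 16hr later by CellTiter-Fluor fluorescence, measured after 1hr with reagent at 37C.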

For assay [20], the target named is Androgen receptor (Homo sapiens) (UniProt P10275). The assay is described as follows: qHTS assay to identify small molecule agonists of the androgen receptor (AR) signaling pathway in the presence of an antagonist (AID 1259381; calls by dose curve; note: nearly all actives have a fitted effect of over 15% in size). In a few lines: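 Agonist-mode confirmation screen: human MDA-kb2 cells stably expressing luciferase under an MMTV promoter bearing AR and GR response elements, co-treated with 3.0uM nilutamide (final). Luminescence measured after 16hr compound incubation.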
Androgen receptor (Homo sapiens), sequence (P10275 whole entry, looked up): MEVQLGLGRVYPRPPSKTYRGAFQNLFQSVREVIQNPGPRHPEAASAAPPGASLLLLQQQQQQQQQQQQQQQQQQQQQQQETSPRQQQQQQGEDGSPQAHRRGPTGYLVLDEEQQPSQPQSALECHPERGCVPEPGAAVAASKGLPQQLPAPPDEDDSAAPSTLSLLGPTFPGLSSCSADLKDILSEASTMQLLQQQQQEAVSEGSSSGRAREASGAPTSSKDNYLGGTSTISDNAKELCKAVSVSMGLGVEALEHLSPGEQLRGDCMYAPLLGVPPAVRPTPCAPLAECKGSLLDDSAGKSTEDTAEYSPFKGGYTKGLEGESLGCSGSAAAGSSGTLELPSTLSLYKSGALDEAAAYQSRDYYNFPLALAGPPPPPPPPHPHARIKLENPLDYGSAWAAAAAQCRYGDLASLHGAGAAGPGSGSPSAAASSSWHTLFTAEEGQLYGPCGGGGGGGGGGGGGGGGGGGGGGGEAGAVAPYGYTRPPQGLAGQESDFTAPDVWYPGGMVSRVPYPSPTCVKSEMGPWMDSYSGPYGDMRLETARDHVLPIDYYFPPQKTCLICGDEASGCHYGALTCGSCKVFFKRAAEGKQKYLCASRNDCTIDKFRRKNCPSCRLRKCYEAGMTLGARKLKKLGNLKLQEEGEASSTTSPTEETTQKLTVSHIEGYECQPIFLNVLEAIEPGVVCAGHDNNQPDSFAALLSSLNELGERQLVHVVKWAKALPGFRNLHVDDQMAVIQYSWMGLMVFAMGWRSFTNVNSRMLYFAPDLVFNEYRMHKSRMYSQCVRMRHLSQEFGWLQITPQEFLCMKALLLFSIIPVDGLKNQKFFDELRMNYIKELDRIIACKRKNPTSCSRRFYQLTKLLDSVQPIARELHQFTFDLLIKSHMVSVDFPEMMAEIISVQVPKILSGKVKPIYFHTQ

Records with an inconclusive call do not appear. A structure can be active in one record and inactive in another. Active and inactive are the calls of the source. Unless noted, calls come from the whole dose curve; as a rule, active = well fitted curve in the direction sought with a large enough effect in the repeat runs; inconclusive = weak or mixed curves; inactive = no such curve, though single readings can be large; an effect the other way counts as inactive or inconclusive.

Progesterone receptor (Homo sapiens), sequence (P06401 whole entry, looked up): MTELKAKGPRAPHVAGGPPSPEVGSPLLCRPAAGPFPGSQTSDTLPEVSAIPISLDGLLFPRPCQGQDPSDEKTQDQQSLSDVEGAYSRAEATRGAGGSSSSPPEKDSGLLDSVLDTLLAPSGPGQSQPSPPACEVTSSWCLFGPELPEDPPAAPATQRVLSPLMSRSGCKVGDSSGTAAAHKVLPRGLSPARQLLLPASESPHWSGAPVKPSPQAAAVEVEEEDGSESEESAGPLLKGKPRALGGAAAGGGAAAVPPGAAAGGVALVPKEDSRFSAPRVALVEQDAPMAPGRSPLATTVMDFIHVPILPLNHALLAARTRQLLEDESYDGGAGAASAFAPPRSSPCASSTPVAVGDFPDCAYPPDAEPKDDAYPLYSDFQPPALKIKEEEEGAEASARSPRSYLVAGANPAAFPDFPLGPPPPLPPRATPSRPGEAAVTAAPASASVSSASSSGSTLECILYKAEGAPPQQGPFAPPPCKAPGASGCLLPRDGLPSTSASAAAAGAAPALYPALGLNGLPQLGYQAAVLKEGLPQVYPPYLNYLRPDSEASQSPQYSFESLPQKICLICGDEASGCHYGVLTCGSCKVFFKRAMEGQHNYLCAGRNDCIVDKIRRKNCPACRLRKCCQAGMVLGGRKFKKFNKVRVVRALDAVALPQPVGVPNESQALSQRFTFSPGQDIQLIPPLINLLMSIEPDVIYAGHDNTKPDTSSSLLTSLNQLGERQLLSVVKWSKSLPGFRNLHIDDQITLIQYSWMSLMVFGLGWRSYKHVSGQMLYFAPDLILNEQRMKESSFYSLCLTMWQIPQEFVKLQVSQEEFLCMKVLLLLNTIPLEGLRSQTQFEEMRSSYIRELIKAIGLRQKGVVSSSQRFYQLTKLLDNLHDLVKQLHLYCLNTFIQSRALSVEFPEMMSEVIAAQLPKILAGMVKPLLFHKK
Thyrotropin receptor (Homo sapiens), sequence (P16473 whole entry, looked up): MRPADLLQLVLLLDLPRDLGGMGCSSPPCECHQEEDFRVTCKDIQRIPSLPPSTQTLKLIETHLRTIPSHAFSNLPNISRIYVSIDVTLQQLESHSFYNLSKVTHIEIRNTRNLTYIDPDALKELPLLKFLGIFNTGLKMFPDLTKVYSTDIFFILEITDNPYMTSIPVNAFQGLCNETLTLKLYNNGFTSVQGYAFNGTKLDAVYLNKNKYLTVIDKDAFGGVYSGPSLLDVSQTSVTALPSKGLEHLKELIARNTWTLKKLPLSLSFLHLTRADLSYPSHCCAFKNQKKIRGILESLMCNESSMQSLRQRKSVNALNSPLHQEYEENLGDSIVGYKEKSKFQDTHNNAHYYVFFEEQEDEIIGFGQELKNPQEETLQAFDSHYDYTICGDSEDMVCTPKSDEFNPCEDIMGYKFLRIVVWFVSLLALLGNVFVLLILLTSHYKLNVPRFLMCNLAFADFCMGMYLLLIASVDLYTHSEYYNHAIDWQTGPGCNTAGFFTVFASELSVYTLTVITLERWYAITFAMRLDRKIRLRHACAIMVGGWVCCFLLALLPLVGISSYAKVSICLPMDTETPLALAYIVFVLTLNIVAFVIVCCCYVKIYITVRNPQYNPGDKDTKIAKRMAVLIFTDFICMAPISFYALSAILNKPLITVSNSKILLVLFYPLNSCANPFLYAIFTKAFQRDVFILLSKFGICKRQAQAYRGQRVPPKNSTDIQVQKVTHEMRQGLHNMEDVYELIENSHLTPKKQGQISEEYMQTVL
Estrogen receptor (Homo sapiens), sequence (P03372 whole entry, looked up): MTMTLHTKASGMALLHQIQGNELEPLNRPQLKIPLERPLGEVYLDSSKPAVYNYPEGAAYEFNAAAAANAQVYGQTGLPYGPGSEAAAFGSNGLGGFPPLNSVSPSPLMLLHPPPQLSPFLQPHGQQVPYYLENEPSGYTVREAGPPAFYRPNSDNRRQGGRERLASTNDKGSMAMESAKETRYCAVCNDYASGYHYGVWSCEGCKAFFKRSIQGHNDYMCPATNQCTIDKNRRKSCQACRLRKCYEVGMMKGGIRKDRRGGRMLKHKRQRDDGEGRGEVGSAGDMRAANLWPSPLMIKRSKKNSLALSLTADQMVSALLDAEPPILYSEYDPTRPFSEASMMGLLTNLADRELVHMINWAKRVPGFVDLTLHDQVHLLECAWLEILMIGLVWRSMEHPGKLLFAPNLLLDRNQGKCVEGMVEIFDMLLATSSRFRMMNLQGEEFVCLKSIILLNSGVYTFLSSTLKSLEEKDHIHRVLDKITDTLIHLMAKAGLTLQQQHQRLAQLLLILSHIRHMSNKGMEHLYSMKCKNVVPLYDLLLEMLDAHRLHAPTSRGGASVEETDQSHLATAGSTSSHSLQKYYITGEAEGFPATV

Take `CNC(=O)Oc1ccccc1OC(C)C`: the result in assay [1], in assay [5], in assay [7], in [8], in assay [13] and in assay [15] was inactive. In addition, the result in assay [18] was inactive. Also, the Potency result in assay [2], in assay [3], in assay [4], in [6], in [9] and in assay [10] was “inactive” each time. For the same molecule, the Potency result in assay [11], in assay [12], in [14], in [16], in [17] and in [19] was “inactive” each time.

Consider `c1ccc(OP(Oc2ccccc2)Oc2ccccc2)cc1`, for which the result in assay [1], in assay [5], in [7], in assay [8], in assay [13] and in [18] was inactive. Also, the Potency result in assay [2], in assay [3], in [4], in [6], in [9] and in assay [10] was “inactive” throughout. The Potency result in assay [11], in [12], in [14], in [16], in assay [17] and in assay [19] was “inactive” throughout.

For `O=C1CCCN1`, the outcome in assay [1], in [5], in assay [7], in [8] and in assay [13] was inactive. For the same molecule, the Potency result in assay [2], in assay [3], in [4], in assay [6], in [9] and in [10] was “inactive” each time. Besides, the Potency entry in assay [11], in assay [12], in [17] and in [19] was “inactive” each time. Besides, the Potency in assay [14] is 55.5 µM (active) and inactive.

Consider `O=[N+]([O-])c1ccc([As](=O)(O)O)cc1`, for which the result in assay [1], in assay [5], in assay [7], in assay [8] and in [13] was inactive. The Potency result in [2], in [3], in [4], in assay [6], in [9] and in assay [10] was “inactive” throughout. The Potency result in assay [11], in assay [12], in assay [14], in [16], in assay [17] and in assay [19] was “inactive” throughout.

`CCC[CH2][Sn]([Cl])([Cl])[Cl]`: the outcome in [1], in [5], in [7], in assay [8], in [13] and in assay [18] was inactive. Also, the Potency result in assay [2], in [3], in [4], in [6], in [9] and in assay [10] was “inactive” throughout. Besides, the Potency entry in assay [11], in assay [12], in assay [14], in [16], in [17] and in assay [19] was “inactive” in each case.

As for `CCCCN(CC)C(=O)SCCC`, the outcome in [1], in [20], in assay [5], in assay [7], in assay [8] and in assay [13] was inactive. In addition, the result in assay [15] and in [18] was inactive. In addition, the Potency result in assay [2], in assay [3], in assay [4], in assay [6], in assay [9] and in assay [10] was “inactive” in each case. Further, the Potency entry in assay [11], in assay [12], in assay [14], in [16], in assay [17] and in assay [19] was “inactive” in each case.

As to `Nc1ccccc1C(=O)O`, the result in assay [1], in assay [5], in assay [7], in assay [8] and in assay [13] was inactive. The Potency result in assay [2], in assay [3], in assay [4], in assay [6], in assay [9] and in [10] was “inactive” throughout. Moreover, the Potency entry in assay [11], in assay [12], in assay [14], in assay [16], in assay [17] and in [19] was “inactive” throughout.

As to `[O-][Cl+2]([O-])O`, the result in assay [1], in [5], in assay [7], in assay [8], in [13] and in assay [18] was inactive. Further, the Potency entry in assay [2], in [3], in assay [4], in [6], in assay [9] and in assay [10] was “inactive” throughout. In addition, the Potency entry in assay [11], in assay [12], in assay [14], in assay [16], in [17] and in [19] was “inactive” each time.
